# Calls of active or inactive are those of the source.
# Experiments:
# [1] = test system: PRMT1 (protein arginine N-methyltransferase 1); experiment: small molecules binding arginine methyltransferase PRMT1 – biochemical, small-molecule microarray, 635 nm fluorescence, primary screen (AID 1088); conditions: higher = more signal;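 further: binding of Prmt1 protein to compounds spotted on small-molecule microarray slides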
# [2] = growth effects on S. cerevisiae YJM789 – YJM789 clinical isolate, OD600, 24 h, basal, primary screen (AID 1089); conditions: higher = more signal, called active from +8 up or from −8 down;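 further: growth of clinical yeast isolate S. cerevisiae YJM 789 seeded 1000 cells per well; test concentration not given here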
# [3] = S. pombe growth modifiers, basal conditions – strain 972, OD600, 24 h, no modulator, primary screen (AID 1090);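 further: basal condition with compound alone and no growth modifier present; test concentration not given here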; conditions: S. pombe 972 growth, higher = more signal, called active from +8 up or from −8 down
# [4] = budding yeast growth modifiers under rapamycin – strain BY4716, OD600, 96 h, primary screen (AID 1091); further: test concentration not given here; conditions: S. cerevisiae BY4716 + rapamycin, higher = more signal, called active from +8 up or from −8 down
# [5] = target: Torsin-1A-interacting protein 2 (Homo sapiens) (UniProt Q8NFQ8); experiment: small molecules binding lysate-expressed LULL1 – cell lysate, human LULL1 lysate, 635/667 nm fluorescence, primary screen (AID 1092); conditions: small-molecule microarray, hLULL1 lysate binding, 635 nm fluorescence; higher = more signal;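 further: probe is lysate of COS7 cells overexpressing human LULL1; score merges per-feature 667 nm fluorescence with signal-to-noise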
# [6] = optical density change of DRC41 E. coli – strain DRC41, OD650, 24 h, E. coli filamentation project, primary screen (AID 1093);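 further: MC1000 strain lacking acrAB efflux and sulA so SOS filamentation is blocked; test concentration not given here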; conditions: E. coli DRC41 growth, higher = more signal, called active from +8 up or from −8 down
# [7] = probe aLefty2 binding to arrayed compounds – biochemical, biotinylated probe, 635/667 nm fluorescence, primary screen (AID 1094); conditions: small-molecule microarray, higher = more signal;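 further: score merges spot fluorescence near 667 nm with spot signal-to-noise ratio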
# [8] = test system: Noggin (protein binding on small-molecule microarray); experiment: small molecules binding Noggin protein – biochemical, 635/667 nm fluorescence, primary screen (AID 1095); conditions: 635 nm fluorescence, higher = more signal;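 further: score merges 667 nm feature fluorescence with signal to noise over triplicate slides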
# [9] = target: Neurogenic locus notch homolog protein 3 (Homo sapiens) (UniProt Q9UM47); experiment: small molecules binding NOTCH3 protein – biochemical, 635/667 nm fluorescence, primary screen (AID 1096); conditions: small-molecule microarray, 635 nm fluorescence, higher = more signal
# [10] = probe aEGFR binding to arrayed compounds – biochemical, biotinylated probe, 635/667 nm fluorescence, primary screen (AID 1097); conditions: small-molecule microarray, higher = more signal;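 further: probe is a biotinylated anti-EGFR antibody binding compounds printed on slides; score combines fluorescence near 667 nm and signal to noise of each spot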
# Sequence of Torsin-1A-interacting protein 2 (Homo sapiens) (Q8NFQ8 whole entry, looked up): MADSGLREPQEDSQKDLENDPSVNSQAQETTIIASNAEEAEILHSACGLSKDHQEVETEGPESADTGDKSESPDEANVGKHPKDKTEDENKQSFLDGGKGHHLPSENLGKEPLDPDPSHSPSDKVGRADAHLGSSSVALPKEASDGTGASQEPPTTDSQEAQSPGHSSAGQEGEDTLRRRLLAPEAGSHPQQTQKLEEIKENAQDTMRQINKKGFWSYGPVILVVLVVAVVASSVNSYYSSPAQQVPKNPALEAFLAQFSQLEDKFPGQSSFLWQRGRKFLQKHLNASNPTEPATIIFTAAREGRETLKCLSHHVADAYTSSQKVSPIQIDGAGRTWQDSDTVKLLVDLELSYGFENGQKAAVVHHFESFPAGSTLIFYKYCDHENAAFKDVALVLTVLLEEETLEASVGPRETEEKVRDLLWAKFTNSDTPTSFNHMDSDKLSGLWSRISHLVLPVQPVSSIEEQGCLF
# Sequence of Neurogenic locus notch homolog protein 3 (Homo sapiens) (Q9UM47 whole entry, looked up): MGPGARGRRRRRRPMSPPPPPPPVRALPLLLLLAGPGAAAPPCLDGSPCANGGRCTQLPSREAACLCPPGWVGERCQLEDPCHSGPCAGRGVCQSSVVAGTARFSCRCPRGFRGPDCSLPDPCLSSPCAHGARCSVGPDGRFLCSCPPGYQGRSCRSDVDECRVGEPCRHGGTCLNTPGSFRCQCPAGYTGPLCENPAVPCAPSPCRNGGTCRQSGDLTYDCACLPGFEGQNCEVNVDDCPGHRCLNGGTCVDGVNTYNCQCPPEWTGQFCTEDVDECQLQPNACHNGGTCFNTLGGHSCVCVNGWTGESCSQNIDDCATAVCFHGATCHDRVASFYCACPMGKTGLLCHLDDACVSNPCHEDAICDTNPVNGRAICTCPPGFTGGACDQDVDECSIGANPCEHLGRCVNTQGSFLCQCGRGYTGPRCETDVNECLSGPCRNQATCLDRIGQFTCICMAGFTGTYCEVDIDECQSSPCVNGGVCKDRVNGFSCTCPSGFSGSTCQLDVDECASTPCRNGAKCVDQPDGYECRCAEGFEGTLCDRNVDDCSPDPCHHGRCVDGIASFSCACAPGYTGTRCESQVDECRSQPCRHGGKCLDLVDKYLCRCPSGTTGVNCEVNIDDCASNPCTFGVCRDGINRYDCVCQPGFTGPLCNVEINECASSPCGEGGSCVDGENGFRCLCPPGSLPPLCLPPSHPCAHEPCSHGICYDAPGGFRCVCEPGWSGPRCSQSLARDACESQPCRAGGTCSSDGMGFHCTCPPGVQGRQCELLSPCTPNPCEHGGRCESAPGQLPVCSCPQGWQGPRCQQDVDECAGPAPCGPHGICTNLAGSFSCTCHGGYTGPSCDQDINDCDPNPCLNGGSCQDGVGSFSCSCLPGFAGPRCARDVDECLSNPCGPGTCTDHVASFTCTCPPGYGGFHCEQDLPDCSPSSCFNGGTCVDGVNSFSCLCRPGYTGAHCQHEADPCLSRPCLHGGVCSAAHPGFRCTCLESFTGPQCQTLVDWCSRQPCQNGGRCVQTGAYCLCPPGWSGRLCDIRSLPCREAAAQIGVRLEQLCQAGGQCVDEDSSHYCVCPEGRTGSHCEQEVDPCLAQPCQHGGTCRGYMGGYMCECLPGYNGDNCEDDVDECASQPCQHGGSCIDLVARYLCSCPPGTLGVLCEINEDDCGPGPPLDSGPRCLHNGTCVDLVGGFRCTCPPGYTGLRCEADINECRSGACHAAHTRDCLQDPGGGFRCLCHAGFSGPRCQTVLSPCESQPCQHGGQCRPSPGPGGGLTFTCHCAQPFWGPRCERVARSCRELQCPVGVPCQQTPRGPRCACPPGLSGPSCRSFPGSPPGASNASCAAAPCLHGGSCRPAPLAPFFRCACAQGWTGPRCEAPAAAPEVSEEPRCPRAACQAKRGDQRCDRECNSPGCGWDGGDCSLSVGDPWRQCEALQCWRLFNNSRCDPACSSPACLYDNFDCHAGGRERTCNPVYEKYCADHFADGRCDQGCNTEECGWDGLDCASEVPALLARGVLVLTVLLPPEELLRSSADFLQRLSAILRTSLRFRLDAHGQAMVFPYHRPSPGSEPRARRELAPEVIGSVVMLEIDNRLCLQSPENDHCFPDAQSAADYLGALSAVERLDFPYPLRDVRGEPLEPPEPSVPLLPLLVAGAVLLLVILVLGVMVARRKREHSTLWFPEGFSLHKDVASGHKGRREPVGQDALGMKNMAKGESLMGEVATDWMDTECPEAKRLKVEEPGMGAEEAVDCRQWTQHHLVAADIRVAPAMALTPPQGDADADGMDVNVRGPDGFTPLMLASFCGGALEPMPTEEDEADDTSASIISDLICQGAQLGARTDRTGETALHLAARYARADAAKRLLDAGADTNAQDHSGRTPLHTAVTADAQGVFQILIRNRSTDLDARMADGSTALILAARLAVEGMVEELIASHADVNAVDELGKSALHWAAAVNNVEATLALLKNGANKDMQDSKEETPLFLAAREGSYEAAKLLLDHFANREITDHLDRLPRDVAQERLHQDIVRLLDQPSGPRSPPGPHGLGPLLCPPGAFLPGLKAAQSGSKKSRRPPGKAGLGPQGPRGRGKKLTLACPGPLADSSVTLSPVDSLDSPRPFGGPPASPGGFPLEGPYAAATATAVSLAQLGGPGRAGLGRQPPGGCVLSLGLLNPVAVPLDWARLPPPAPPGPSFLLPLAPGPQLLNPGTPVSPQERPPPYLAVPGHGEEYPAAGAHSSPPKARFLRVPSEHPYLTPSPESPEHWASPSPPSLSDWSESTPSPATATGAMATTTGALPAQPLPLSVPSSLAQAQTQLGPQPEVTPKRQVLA
Compound,composite z-score [1],z-score [2],z-score [3],z-score [4],composite z-score [5],z-score [6],composite z-score [7],composite z-score [8],composite z-score [9],composite z-score [10]
COCCOC(=O)N1C(=O)[C@@]2(c3cc(C#Cc4ccc(OC)cc4)ccc31)[C@H](c1ccc(O)cc1)N1[C@H](c3ccccc3)[C@H](c3ccccc3)OC(=O)[C@H]1[C@@H]2C(N)=O,1.55,0.0655 (inactive),-0.118 (inactive),-0.0092 (inactive),2.93,0.04 (inactive),-0.145,0.977,1.1,0.0026
NCCCCCNC(=O)[C@@H]1C[C@@H]2C(=O)N3CCC[C@H]3C(=O)N2[C@@H]1c1cccc(OCCO)c1,1.35,-0.486 (inactive),-0.703 (inactive),-0.652 (inactive),1.41,-0.104 (inactive),0.948,0.989,0.613,0.364
COC(=O)CC=C[C@H](C)[C@H](CO)NS(=O)(=O)c1ccc(C)cc1,0.562,-0.0524 (inactive),-0.256 (inactive),-0.142 (inactive),0.368,-0.518 (inactive),-0.243,0.504,0.506,-0.0953
CC(C)N1CC=CC23O[C@@H]4C=CCCOC(=O)C4[C@H]2C(=O)N(CCCCCCO)[C@@H]3C1=O (stereo not given in full),0.613,0.653 (inactive),0.159 (inactive),0.121 (inactive),1.94,-0.0822 (inactive),-0.233,-0.984,-0.0917,-0.297
C=CC[C@@H]1C=C[C@H](ON=C[C@@H](OC)[C@H](C)C=CCC(=O)OC)[C@@H](CO)O1,0.325,0.78 (inactive),0.173 (inactive),0.634 (inactive),0.485,0.23 (inactive),-0.124,0.471,-0.39,0.0129
CCN1C(=O)[C@H]2[C@H]3[C@H](O)[C@H](O)CC(=NOCc4ccccc4)[C@@H]3CC[C@H]2C1=O,0.54,-2.27 (inactive),-0.784 (inactive),-0.433 (inactive),0.558,-0.558 (inactive),-0.0917,0.339,0.761,-0.0568
CCOC(=O)C[C@H]1[C@H](OC(=O)c2ccc(C(=O)c3ccccc3)cc2)[C@@H](NC(=O)c2ccc(-c3ccccc3)cc2)c2cc(OCCCO)ccc2N1C(=O)c1ccc2ccccc2n1,1.44,-1.05 (inactive),0.0048 (inactive),0.276 (inactive),2.29,1.44 (inactive),-0.19,0.609,1,-0.109
CN1C(=O)C2C=CC(C(O)C(c3ccccc3)c3ccccc3)N(NC(=O)OC(C)(C)C)C2C1=O (stereo not given),1.42,-1.79 (inactive),-4.38 (inactive),-0.512 (inactive),3.35,-0.805 (inactive),0.59,-0.168,1.09,0.311
COc1ccc(O[C@H]2C=C[C@@H](c3ccccc3)O[C@@H]2COC(=O)CCC(C)=NOCC[C@@H]2C=C[C@H](OC(C)=O)[C@@H](COC(C)=O)O2)cc1,0.135,-0.209 (inactive),0.951 (inactive),1.62 (inactive),1.69,-0.211 (inactive),0.113,0.476,0.319,-0.039
COC(=O)[C@H](C)NC(=O)CCC1CC(OC(=O)NCc2cccc3ccccc23)CC2(CCCC(COC(=O)NCCc3ccc(Cl)cc3)O2)O1 (stereo not given in full),1.27,-0.915 (inactive),-0.253 (inactive),0.511 (inactive),1.57,0.129 (inactive),-0.145,0.328,1.13,-0.0967
CO[C@@H]1COC(=O)CC=C[C@@H](C)COC(=O)[C@H](COCc2ccccc2)NC(=O)CC=C[C@H]1C,0.943,0.847 (inactive),-0.584 (inactive),0.736 (inactive),-0.914,0.154 (inactive),-0.183,1.71,-0.551,-0.0899
CCOC(=O)[C@H](Cc1ccccc1)NC(=O)CCC1CC(OC(=O)NCc2ccc3c(c2)OCO3)CC2(CCCC(COC(=O)NCC(c3ccccc3)c3ccccc3)O2)O1 (stereo not given in full),1.16,0.668 (inactive),0.9 (inactive),0.687 (inactive),2.34,0.454 (inactive),-0.0485,0.955,1.06,-0.157
COC(=O)C1=C(C)N(Cc2ccccc2)[C@]23O[C@](C(=O)OC)(C(=O)N2[C@@H]1c1ccccc1)[C@H]1CCOC(=O)[C@H]13,0.33,0.828 (inactive),0.494 (inactive),1.71 (inactive),0.257,0.308 (inactive),-0.0638,0.648,1.07,-0.0152
CCCNC(=O)[C@@H]1c2ccccc2C(=O)N(c2ccc(C)cn2)[C@H]1c1ccc(CO)cc1,0.129,-1.03 (inactive),-0.144 (inactive),-0.926 (inactive),0.553,-0.0365 (inactive),-0.0769,-1.08,-0.798,-0.299
C=C(COC)/C(=C/C[C@H](OC(=O)c1ccncc1)c1ccc(CO)o1)c1cc(C(=O)OC)ccc1OC,1.55,-0.787 (inactive),0.132 (inactive),-0.443 (inactive),1.84,0.55 (inactive),0.0421,0.834,1.12,-0.112
C=CCC(OC(C)=O)[C@@H]1[C@@H](N(Cc2cc3ccccc3o2)C(=O)Cc2ccc(F)cc2)c2cc(OCCCO)ccc2N1C(=O)Cc1ccc(OC)cc1 (stereo not given in full),-1.46,-1.54 (inactive),-0.644 (inactive),-0.624 (inactive),-0.362,-0.824 (inactive),-0.198,-0.0439,-1.37,-0.131
CC(=O)OC[C@H]1O[C@H](CCON=C(C)CCN2CCc3nc(-c4ccccc4)c(-c4ccccc4)cc3C2)C=C[C@@H]1OC(C)=O,1.25,-1.92 (inactive),-0.757 (inactive),-4.46 (inactive),1.26,0.901 (inactive),-0.0258,0.169,0.0346,-0.0549
O=C1O[C@@H](c2ccccc2)[C@@H](c2ccccc2)N2[C@@H](c3ccccc3OCCO)[C@]3(C(=O)Nc4ccc(C#CCCO)cc43)[C@@H](C(=O)O)[C@H]12,1.54,1.14 (inactive),-0.82 (inactive),-0.103 (inactive),2.47,0.481 (inactive),-0.3,0.573,1.12,-0.352
COc1ccc(O[C@H]2C=C[C@@H](c3ccccc3)O[C@@H]2COC(=O)CCC(C)=NOC(C)CN2CCCCc3nc(C)c(C)cc32)cc1 (stereo not given in full),-0.285,-0.258 (inactive),-1.87 (inactive),-0.889 (inactive),0.283,1.14 (inactive),-0.0769,0.294,-1.33,-0.0614
COC(=O)CC1OC1[C@H](C)[C@@H](OC)C(C)C (stereo not given in full),0.12,-0.132 (inactive),-4.41 (inactive),1.24 (inactive),-0.481,0.453 (inactive),0.121,0.291,-0.556,-0.151
CC(CCN1CCc2nc(-c3ccccc3)c(-c3ccccc3)cc2C1)=NOC[C@@H](C)[C@H](OCc1ccccc1)C(C)C,-0.299,-0.511 (inactive),-1.17 (inactive),-3.43 (inactive),0.628,-0.518 (inactive),-0.195,-0.179,-2.07,-0.25
C=CCOC(=O)[C@H]1[C@@H]2C(=O)O[C@@H](c3ccccc3)[C@@H](c3ccccc3)N2[C@@H](c2ccc(OCCOC(=O)[C@H]3C[C@H]4C(=O)N5CCC[C@H]5C(=O)N4[C@H]3c3cccc(OCCO)c3)cc2)[C@]12C(=O)Nc1ccc(I)cc12,1.53,-0.104 (inactive),-0.77 (inactive),0.289 (inactive),3.41,-0.301 (inactive),1.35,1.49,1.12,0.938
C[C@H]1Cc2c(-c3ccccc3)nc3c(c2CO1)CN(CCOc1ccccc1)CC3,1.56,-0.0387 (inactive),-1.24 (inactive),-0.142 (inactive),2.3,1.91 (inactive),-0.161,0.472,1.12,-0.0114
